In PubChem BioAssay (NCI):
This is part of a sample that, as a whole, favours compounds with a hit. Of some 79,000 tested, about 15% had one in any assay. Calls of active or inactive are those of the source. Rule as the data show it: active = growth inhibition above about 70%; inactive = the rest.

Test: NCI Yeast Anticancer Drug Screen. Data for the sgs1 mgt1 strain (AID 161);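 also: 0% = growth of cultures given vehicle only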
Conditions: S. cerevisiae sgs1 mgt1 strain, at 50.0 µM, stronger effect = higher value
Method in brief: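 This yeast growth screen uses a strain with defined DNA-repair lesions; compound-treated growth is compared with vehicle-treated growth.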

| Compound | growth inhibition |
| --- | --- |
| Nc1cccc(OCC(O)CN2CCN(c3ccccc3)CC2)c1 (stereo not given) | 0.1% (inactive) |
| Clc1cc(Cl)c2ncccc2c1 | 3.3% (inactive) |
| O=C(CSc1c2ccccc2nc2ccccc12)Nc1ccccc1-c1ccccc1NC(=O)CSc1c2ccccc2nc2ccccc12 | 18.6% (inactive) |
| CCCCS(=O)(=O)c1ccc(Cl)cc1 | -4.45% (inactive) |
| Cc1ccccc1N=C(N)Nc1ccccc1C | -44.3% (inactive) |
| C=Cc1ccccc1NC(C(=O)O)c1ccccc1 (stereo not given) | -0.8% (inactive) |
| CC(=O)Nc1c(C)ccc(C)c1C(=O)O | 8.25% (inactive) |
| CC1(C)CC(C)(OC(=O)c2ccccc2)N=N1 (stereo not given) | 20.1% (inactive) |
| CCOC(=O)c1ccc(C=O)cc1 | -4.95% (inactive) |
| O=C(O)/C1=C/CCC(C(=O)O)CCC1 (stereo not given) | -7.35% (inactive) |
| CC(=O)CCCC(CC(C)O)[Si](C)(C)C (stereo not given) | -1.05% (inactive) |
| O=C(Oc1c(Cl)cc([N+](=O)[O-])cc1[N+](=O)[O-])Sc1ccccc1 | 99.5% (active) |
| CC(=O)c1cccc(N)c1 | -20.4% (inactive) |
| CCC(=O)N1C(=O)C(C)C23c4ccccc4C(=O)N2CCCN13 (stereo not given) | -1.8% (inactive) |
| O=C(N/N=C\c1c[nH]c2ccccc12)N/N=C/c1c[nH]c2ccccc12 | -7.25% (inactive) |
| Cc1ccc(NC(=O)OCC(COc2ccc(Cl)cc2Cl)OC(=O)Nc2ccc(C)cc2)cc1 (stereo not given) | -0.55% (inactive) |
| [Cu+2].[Cu+2].c1ccc2c(c1)-c1nc-2nc2[n-]c(nc3nc(nc4[n-]c(n1)c1ccccc41)-c1ccccc1-3)c1cc3c4nc5nc(nc6[n-]c(nc7nc(nc([n-]4)c3cc21)-c1ccccc1-7)c1ccccc61)-c1ccccc1-5 | 11.1% (inactive) |
| Cc1cc2cccc(C)c2[nH]1 | 18.6% (inactive) |
| NCCCN=c1ccc2c3c1c(O)c1c(O)ccc(=O)c1c3[nH]n2CCNCCO | 33.3% (inactive) |
| CC(=O)c1ccccc1NC(=O)C(=O)C(C(=O)c1ccc2ccccc2c1)C1OC(=O)c2ccccc21 (stereo not given) | 11.4% (inactive) |

| Compound | growth inhibition |
| --- | --- |
| CC(=O)OCC(=O)[C@@]1(O)CC[C@H]2[C@@H]3C[C@@H](C)[C@@]4(O)CC5(CC[C@]4(C)[C@H]3[C@@H](O)C[C@@]21C)OCC(C)(C)CO5 | 27.1% (inactive) |
| CC(C)CC(NC(=O)C(O)C(N)Cc1ccccc1)C(=O)O (stereo not given) | 60.4% (inactive) |
| CCCC(CN1CCCCC1)C(OC(=O)c1ccc(N)cc1)C(F)(F)F (stereo not given) | 24.1% (inactive) |
| O=C(COc1ccccc1[N+](=O)[O-])Nc1cccnc1 | -12.3% (inactive) |
| O=C1CCc2nc(=O)c3c4ccccc4ccc3n21 | -5.35% (inactive) |
| CN(C)c1nc(=NCc2cccs2)ss1 | 77.5% (active) |
| CNC(=S)SC(=S)NC | -4.55% (inactive) |
| COc1cc(C)cc(O)c1C=O | -0.1% (inactive) |
| CCOC(=O)C1C(c2cc(OC)c(OC)c(OC)c2)c2cc3c(cc2OC1(C)OC)OCO3 (stereo not given) | -0.15% (inactive) |
| CCCCN1C(=O)C(=O)N(CCc2ccc(OC)c(OC)c2)C1=O | 11.9% (inactive) |
| O=C(C(Cl)=C(N1CCOCC1)N1CCOCC1)C(Cl)Cl | -57.5% (inactive) |
| CNC(=O)OCc1nc(SC(C)C)n(C)c1COC(=O)NC | -27.9% (inactive) |
| CC(=O)OC1C(=O)OCC23CCC(C)=CC2OC2CC(OC(=O)/C=C/C=C/C(=O)OCCC1C)C3(C)C21CO1 (stereo not given) | -31.3% (inactive) |
| Cc1ccc(S(=O)(=O)N2CCN(S(=O)(=O)c3ccc(C)cc3)CCN(S(=O)(=O)c3ccc(C)cc3)Cc3cc(Br)c(Br)cc3CN(S(=O)(=O)c3ccc(C)cc3)CC2)cc1 | -23.3% (inactive) |
| CC(C)COC1=CC(=O)c2ccccc2C1=O | 18.6% (inactive) |
| C(=Nc1ccccc1-c1ccccc1N=Cc1ccccc1)c1ccccc1 | -1.25% (inactive) |
| COc1c(O)c(O)c2c(c1O)C(=O)c1cc(C)cc(O)c1C2=O | -22.7% (inactive) |
| COc1cc(NCCCCCCN(C)C)c2ncccc2c1 | -3.1% (inactive) |
| COc1cc2c(cc1OC)C1CCN3C(=O)CCC3[N+]1(C)CC2 (stereo not given) | 28.9% (inactive) |
| c1ccc(-c2ccc(-c3c(-c4ccccc4)ccc(-c4ccccc4)c3-c3ccccc3)cc2)cc1 | -10.1% (inactive) |

Test: NCI Yeast Anticancer Drug Screen. Data for the cln2 rad14 strain (AID 165);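 also: 0% = growth equal to vehicle treated cultures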
Conditions: S. cerevisiae cln2 rad14 strain, at 50.0 µM, stronger effect = higher value
Method in brief: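 Relative to vehicle controls, growth inhibition of compound-treated cln2 rad14 yeast was recorded.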

| Compound | growth inhibition |
| --- | --- |
| Nc1cccc(OCC(O)CN2CCN(c3ccccc3)CC2)c1 (stereo not given) | -2.55% (inactive) |
| Clc1cc(Cl)c2ncccc2c1 | -30.2% (inactive) |
| O=C(CSc1c2ccccc2nc2ccccc12)Nc1ccccc1-c1ccccc1NC(=O)CSc1c2ccccc2nc2ccccc12 | 6.9% (inactive) |
| CCCCS(=O)(=O)c1ccc(Cl)cc1 | -16% (inactive) |
| Cc1ccccc1N=C(N)Nc1ccccc1C | 5.7% (inactive) |
| C=Cc1ccccc1NC(C(=O)O)c1ccccc1 (stereo not given) | 18.6% (inactive) |
| CC(=O)Nc1c(C)ccc(C)c1C(=O)O | 1.15% (inactive) |
| CC1(C)CC(C)(OC(=O)c2ccccc2)N=N1 (stereo not given) | -16.4% (inactive) |
| CCOC(=O)c1ccc(C=O)cc1 | 6.25% (inactive) |
| O=C(O)/C1=C/CCC(C(=O)O)CCC1 (stereo not given) | -44.6% (inactive) |
| CC(=O)CCCC(CC(C)O)[Si](C)(C)C (stereo not given) | -14.2% (inactive) |
| O=C(Oc1c(Cl)cc([N+](=O)[O-])cc1[N+](=O)[O-])Sc1ccccc1 | 99.2% (active) |
| CC(=O)c1cccc(N)c1 | -23.3% (inactive) |
| CCC(=O)N1C(=O)C(C)C23c4ccccc4C(=O)N2CCCN13 (stereo not given) | 11.1% (inactive) |
| O=C(N/N=C\c1c[nH]c2ccccc12)N/N=C/c1c[nH]c2ccccc12 | -11.2% (inactive) |
| Cc1ccc(NC(=O)OCC(COc2ccc(Cl)cc2Cl)OC(=O)Nc2ccc(C)cc2)cc1 (stereo not given) | 16.1% (inactive) |
| [Cu+2].[Cu+2].c1ccc2c(c1)-c1nc-2nc2[n-]c(nc3nc(nc4[n-]c(n1)c1ccccc41)-c1ccccc1-3)c1cc3c4nc5nc(nc6[n-]c(nc7nc(nc([n-]4)c3cc21)-c1ccccc1-7)c1ccccc61)-c1ccccc1-5 | -40.3% (inactive) |
| Cc1cc2cccc(C)c2[nH]1 | 0.5% (inactive) |
| NCCCN=c1ccc2c3c1c(O)c1c(O)ccc(=O)c1c3[nH]n2CCNCCO | 17.9% (inactive) |
| CC(=O)c1ccccc1NC(=O)C(=O)C(C(=O)c1ccc2ccccc2c1)C1OC(=O)c2ccccc21 (stereo not given) | -44.2% (inactive) |

| Compound | growth inhibition |
| --- | --- |
| CC(=O)OCC(=O)[C@@]1(O)CC[C@H]2[C@@H]3C[C@@H](C)[C@@]4(O)CC5(CC[C@]4(C)[C@H]3[C@@H](O)C[C@@]21C)OCC(C)(C)CO5 | 28.6% (inactive) |
| CC(C)CC(NC(=O)C(O)C(N)Cc1ccccc1)C(=O)O (stereo not given) | 47.8% (inactive) |
| CCCC(CN1CCCCC1)C(OC(=O)c1ccc(N)cc1)C(F)(F)F (stereo not given) | -30.8% (inactive) |
| O=C(COc1ccccc1[N+](=O)[O-])Nc1cccnc1 | -9.25% (inactive) |
| O=C1CCc2nc(=O)c3c4ccccc4ccc3n21 | -36.5% (inactive) |
| CN(C)c1nc(=NCc2cccs2)ss1 | 45.2% (inactive) |
| CNC(=S)SC(=S)NC | -20.4% (inactive) |
| COc1cc(C)cc(O)c1C=O | -17.1% (inactive) |
| CCOC(=O)C1C(c2cc(OC)c(OC)c(OC)c2)c2cc3c(cc2OC1(C)OC)OCO3 (stereo not given) | -1.3% (inactive) |
| CCCCN1C(=O)C(=O)N(CCc2ccc(OC)c(OC)c2)C1=O | 18.7% (inactive) |
| O=C(C(Cl)=C(N1CCOCC1)N1CCOCC1)C(Cl)Cl | -15.8% (inactive) |
| CNC(=O)OCc1nc(SC(C)C)n(C)c1COC(=O)NC | 4.3% (inactive) |
| CC(=O)OC1C(=O)OCC23CCC(C)=CC2OC2CC(OC(=O)/C=C/C=C/C(=O)OCCC1C)C3(C)C21CO1 (stereo not given) | -4.4% (inactive) |
| Cc1ccc(S(=O)(=O)N2CCN(S(=O)(=O)c3ccc(C)cc3)CCN(S(=O)(=O)c3ccc(C)cc3)Cc3cc(Br)c(Br)cc3CN(S(=O)(=O)c3ccc(C)cc3)CC2)cc1 | 17.6% (inactive) |
| CC(C)COC1=CC(=O)c2ccccc2C1=O | -1.05% (inactive) |
| C(=Nc1ccccc1-c1ccccc1N=Cc1ccccc1)c1ccccc1 | 7.2% (inactive) |
| COc1c(O)c(O)c2c(c1O)C(=O)c1cc(C)cc(O)c1C2=O | -8.45% (inactive) |
| COc1cc(NCCCCCCN(C)C)c2ncccc2c1 | -19.4% (inactive) |
| COc1cc2c(cc1OC)C1CCN3C(=O)CCC3[N+]1(C)CC2 (stereo not given) | -4.3% (inactive) |
| c1ccc(-c2ccc(-c3c(-c4ccccc4)ccc(-c4ccccc4)c3-c3ccccc3)cc2)cc1 | 20.9% (inactive) |
